A selection: hits, their analogues and other compounds. The true share with any hit is near 21%.
Pf growth 48h = P. falciparum growth inhibition at 48 hours (one generation); P. falciparum luciferase growth in erythrocytes, 48 h; Potency, µM (highest dose often 28.7 µM), hits mostly inhibitors; actives 5.9% (n = 310,000); AID 504832
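Luciferase-expressing parasites in RBCs, 2% Hct / 0.1% parasitemia final; RPMI 1640 + 0.5% Albumax; 37 C, 5% CO2, one generation; luminescence read-out, lower signal = inhibition.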
Shiga toxin inh = Shiga toxin inhibition | AID 2315 | actives 9.2% (n = 290,000) | Vero cells, Shiga toxin protein synthesis inhibition reporter | inhibition, % at 38.7 µM; in the data active means inhibition mostly above about 28%, no sharp cut-off; inactive means mostly below about 43%
CHX counter = affects cycloheximide protein synthesis inhibition readout, counter-screen; max response, %; actives 12% (n = 300,000); cell reporter, cycloheximide protein synthesis inhibition counterscreen; in the data active means max response mostly above about 13%, no sharp cut-off; inactive means mostly below about 14%; further: read at 38.3 µM for the half of the compounds with a filed dose
Pf growth 96h = P. falciparum growth inhibition at 96 hours | AID 504834 | Potency, µM (titrated, usually from 28.7 µM), hits mostly inhibitors | actives 6.9% (n = 320,000) | P. falciparum luciferase reporter growth, 96 h
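Two parasite generations (96 h, 37 C, 5% CO2) of compound exposure in infected erythrocytes (0.05% parasitemia, 2% hematocrit). Luciferase-reporter P. falciparum; decreased luminescence indicates inhibited growth, aimed at apicoplast-acting delayed death.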
SARS PLP yeast = blocks SARS-CoV papain-like protease in a yeast assay | S. cerevisiae expressing SARS-CoV PLpro, growth rescue | Potency, µM (titrated, usually from 32.9 µM), usual class: activators | actives 0.19% (n = 330,000) | AID 485353; calls by dose curve; further: nearly all actives have a fitted effect of over 55% in size
NS1 inh = blocks influenza NS1 protein function | Potency, µM (titrated, usually from 46.1 µM) | actives 0.4% (n = 270,000); calls by dose curve; further: actives are rising curves; nearly all actives have a fitted effect of over 50% in size
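Compounds were scored for reversing the slow growth caused by influenza A NS1 in S. cerevisiae, measured by optical density at 600 nm. Assay medium contained 2% galactose at pH 6.0; NS1-free yeast of the same strain were the positive control.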
Large screens that a line does not name were inactive. Unless noted, the call rests on the fitted dose curve; in most records, active means well fitted inhibition curve with a large enough effect; inconclusive means small, poorly fitted or top-dose-only effect, or another doubt; inactive means no such curve, though single readings can be large or run the other way.

COc1cc(/C=N/NS(=O)(=O)c2ccc3ccccc3c2)ccc1OCc1ccc(C(=O)O)cc1	Shiga toxin inh 118.8, CHX counter 63.1
COC(=O)c1ccc(COc2ccc(/C=N/N3CCN(C)CC3)cc2)cc1	Shiga toxin inh 155, CHX counter 56
O=C(CCNS(=O)(=O)c1cccc(C(F)(F)F)c1)NCc1ccco1	none (no result: Pf growth 48h, Shiga toxin inh, CHX counter, Pf growth 96h, NS1 inh)
Cc1cccc(N2C(=O)N3[C@H](c4ccc(Cl)cc4)[C@@H]4C(=O)N(C5CCCCC5)C(=O)[C@@H]4[C@]3(Cc3ccc(Cl)cc3)C2=O)c1	Pf growth 48h inconclusive, Pf growth 96h inconclusive
COc1cccc(C2C3=C(N=c4s/c(=C\c5ccc(O)cc5)c(=O)n42)c2ccccc2CC3)c1OC (stereo not given)	Pf growth 48h inconclusive, Pf growth 96h 13.1µM
CCOc1ccc(CN2CCNC(=O)C2CC(=O)NCc2csc(C)n2)cc1 (stereo not given)	Pf growth 96h 3.3µM
CCOC(=O)[C@H]1[C@H]2COc3ccc(OC)cc3[C@@H]2N2C(=O)c3cc(F)c(F)cc3NC(=O)[C@@]12C	Pf growth 48h inconclusive, Pf growth 96h inconclusive (no result: Shiga toxin inh, CHX counter, NS1 inh)
C=CCn1c(SCC(=O)NCc2ccc3c(c2)OCO3)nc2scc(-c3ccc(F)cc3)c2c1=O	none (no result: Pf growth 48h)
CCc1ccc(Nc2nnc(SCC(=O)Nc3cccnc3Cl)s2)cc1	Shiga toxin inh 30, CHX counter 20, Pf growth 96h inconclusive
O=C(O)CCC(=O)NNC(=O)c1cccs1	CHX counter 18
CCC(=O)NC1OC(CO)C(O)C(O)C1O (stereo not given)	none
CSc1ccc(CNCC(O)c2ccccc2)cc1 (stereo not given)	Pf growth 48h inconclusive, CHX counter 22
CC(C)(C)NC(=O)C(c1ccncc1)N(C(=O)Cn1nnc(-c2ccc(F)cc2)n1)c1ccccc1 (stereo not given)	none
CCN(CC)CCOC(=O)C(C)(c1ccccc1)c1ccccc1	Pf growth 48h inconclusive, Pf growth 96h 10.7µM (no result: Shiga toxin inh, CHX counter, SARS PLP yeast, NS1 inh)
COc1ccc(-c2cc(=Nc3cccc(C(=O)O)c3)c3cc(C)ccc3o2)cc1	Shiga toxin inh 98, CHX counter 59 (no result: NS1 inh)
Cc1cc(C)cc(NC(=O)CN2C(=O)COc3ccc(S(=O)(=O)N4CCCC4)cc32)c1	Pf growth 96h inconclusive
Cc1ccc2ccc3cccc4ccc1c2c34	none (no result: Shiga toxin inh, CHX counter, NS1 inh)
CC1CC(C)CN(c2ncnc3c2cnn3-c2ccc(Cl)cc2)C1 (stereo not given)	Shiga toxin inh 105.3, CHX counter 59.3
CC1CCCN(C(=O)COc2ccc(-c3ccccc3)cc2)C1 (stereo not given)	Shiga toxin inh 40 (no result: NS1 inh)
COc1ccc(C2N(c3ccc(Cl)cc3)N=C(C(C)=O)N(C)N2C(C)=O)cc1 (stereo not given)	Pf growth 48h inconclusive, Pf growth 96h inconclusive (no result: NS1 inh)
CCOC(=O)c1c(CN2CCN(CCO)CC2)n(-c2ccccc2)c2cc(Br)c(O)cc12	Pf growth 48h 2.1µM, Pf growth 96h 1.7µM
CN1CCN(C(=O)c2ccc(-c3ccccc3)cc2)CC1	none
c1ccc(CN2CCC(N3CCC(N4CCCCCC4)CC3)CC2)cc1	Pf growth 48h 13µM, Pf growth 96h 8.3µM
COc1ccc(C(=O)NNC(=O)CSc2nnc(COc3ccc4ccccc4c3)n2C)cc1	Pf growth 96h 2.3µM
CCn1c(CNC(=O)C23CC4CC(CC(C4)C2)C3)nnc1SC	Pf growth 48h inconclusive, Pf growth 96h inconclusive (no result: NS1 inh)
COC(=O)c1ccc(N2CN=C(c3ccc(C)cc3)NC2=S)cc1	none
COc1cc(/C=N/N2C(=O)CSC2=S)cc(Br)c1O	none
COCCn1c(=O)[nH]c2cc(C(=O)N3CCN(c4cccc(C)c4C)CC3)ccc2c1=O	Pf growth 96h inconclusive
O=C(Cc1nc2ccccc2[nH]1)c1ccc(Cl)cc1	Pf growth 48h 2.3µM, Shiga toxin inh 62, CHX counter 23, Pf growth 96h inconclusive
CC(C)(C)NC(=O)C(c1ccncc1)N(C(=O)Cn1nnc(-c2ccc(F)cc2)n1)c1ccccc1F (stereo not given)	Pf growth 48h inconclusive, CHX counter 21
COc1ccc(C2NC(=O)CCC2[N+](=O)[O-])c(OC)c1OC (stereo not given)	Pf growth 96h inconclusive, SARS PLP yeast inconclusive
O=c1c2ccccc2nc(-c2ccc(Cl)cc2Cl)n1CCCn1ccnc1	Pf growth 48h inconclusive, Pf growth 96h inconclusive
COc1ccccc1NC(=O)COc1ccccc1	CHX counter 17 (no result: Pf growth 48h)
O=C(O)CC1CCC(=C(Cl)Cl)C1 (stereo not given)	Pf growth 96h 12µM
Cc1cc2c(c(=O)n1CCN(C)C)C(c1ccc(Cl)cc1)C(C#N)=C(N)O2 (stereo not given)	Pf growth 96h inconclusive
Cc1ccc(-c2csc(NC(=O)/C=C/c3cccs3)n2)cc1C	Pf growth 48h inconclusive, Pf growth 96h inconclusive
CCOC(=O)c1cnc2sc3c(n2c1=O)CCCC3	Pf growth 48h inconclusive, Shiga toxin inh 92, CHX counter 43, Pf growth 96h inconclusive
O=C(Nc1ccccc1)Nc1ccc(Cl)c(S(=O)(=O)N2CCOCC2)c1	Pf growth 48h 9.3µM, Pf growth 96h inconclusive (no result: NS1 inh)
CCOC(=O)NC(=O)C(=CNc1ccc(C)cc1)C(=O)NC(=O)OCC	none
N#Cc1c(-c2ccccc2)c(-c2ccccc2)nn(CC(=O)NNC(=O)Nc2ccc(Cl)c(Cl)c2)c1=O	NS1 inh inconclusive (no result: Pf growth 96h)
Cc1cccc(OCCCn2c(=O)sc3ccccc32)c1	Shiga toxin inh 60.3, CHX counter 44.1
CCc1ccc(Nc2nnc(SCC(=O)NCCN3C(=O)CSC3=O)s2)cc1	Shiga toxin inh 53, CHX counter 40, Pf growth 96h inconclusive
O=C(NCC(=O)N1CCN(c2ccccc2)CC1)c1ccco1	Pf growth 96h inconclusive
COc1ccc(-c2c(C#N)c(N)nc3c2CCc2ccccc2-3)cc1OC	Pf growth 48h 2.33µM, Pf growth 96h 7.38µM
O=C1CN(C(=O)COc2ccc(F)cc2Br)c2ccccc2N1	Pf growth 48h inconclusive, Shiga toxin inh 36, Pf growth 96h inconclusive
COc1c(C(=O)Nc2nccs2)ccc2ccccc12	Shiga toxin inh 93, CHX counter 38
O=C1NC(=S)S/C1=C1\Sc2ccccc2N1CCCS(=O)(=O)O	Pf growth 96h 7.38µM
CC(Sc1nnc(-c2ccco2)n1C)C(=O)Nc1nccs1 (stereo not given)	Pf growth 48h inconclusive, Pf growth 96h 5.2µM (no result: Shiga toxin inh, CHX counter, NS1 inh)
Cc1cc(=O)oc2cc(OCC(=O)N3CC(=O)Nc4ccccc43)c(Cl)cc12	Pf growth 48h 13µM, Pf growth 96h inconclusive (no result: Shiga toxin inh, CHX counter, NS1 inh)
COc1ccccc1NC(=O)c1ccc(-c2ccccc2[N+](=O)[O-])o1	Shiga toxin inh 115, CHX counter 60 (no result: NS1 inh)
Cc1ccc2nc(-c3cccc(NS(C)(=O)=O)c3)cc(-c3ccccc3)c2c1	none

Screening data from PubChem BioAssay.
